Measured values: PubChem BioAssay AID588855 (National Center for Advancing Translational Sciences (NCATS), 2011)
The campaign covered roughly 410,000 compounds. About 5,000 (1.2%) were called active. Inconclusive results (about 13%) are left out. The sample holds actives, similar compounds and a random draw of the others, so the mix is not that of the screen. Values without a mark were called inactive. The call rests on the fitted dose curve; in most records, active means well fitted inhibition curve with a large enough effect; inconclusive means small, poorly fitted or top-dose-only effect; inactive means no such curve, though single readings can be large or run the other way.

test: qHTS for Inhibitors of TGF-b; settings: HepG2 CAGA-GFP TGF-b/SMAD3 reporter, GFP fluorescence, 18 h, TGF-beta stimulated, 500 pg/mL final; series mostly up to 46.1 µM; activity, negative = inhibition: at the top concentration; further: nearly all actives have a fitted effect of over 65% in size
Text: TGF-b is a main component in the TGF-b signaling pathway which plays diverse roles in cellular and development pathways. TGF-b is the mediated by the transcription factors Smads. Although the Smad-dependent pathway is the primary canonical TGF-b signaling node, TGF-b1 can also activate alternative signaling pathways, including those involving MAPK (ERK, JNK and p38). This interaction may mediate or enhance Smad-dependent responses, or can exert Smad-independent effects. The complexity of this signaling cascade allows the TGF-b superfamily to perform unique, overlapping or redundant functions. We believe that targeting the TGF-beta pathway at the Smad-transcription factor level may eliminate the consequences of disrupting the entire pathway and offer specificity without affecting other signaling pathways. Smad3 is the primary transducer of TGF-b's signals and Smad3 regulates many functions attributed to TGF-b signaling. We hypothesize that Smad3 inhibitors will selectively eliminate Smad3-specific TGF-beta signals without undesired off-target effects. We aim to identify Smad3-small molecule antagonists using a quantitative high throughput screening (qHTS) approach.
A high-throughput assay was developed to screen the NIH Molecular Libraries Small Molecule Repository (MLSMR). This is a cell based assay, where TGF-b is tagged with GFP. A counterscreen is run that looks at cytotoxicity (please see summary AID).
MH087449NIH Chemical Genomics Center [NCGC]
NIH Molecular Libraries Probe Centers Network [MLPCN]
Assay Submitter (PI): Sushil Rane, National Institute of […]
Suspensions of trypsinized HEPG2 CAGA-GFP cells were dispensed into white, tissue culture-treated, solid 1536-well plates at 5uL/well (1000 cells/well final concentration) in DMEM medium supplemented with 1% FBS. Plates were incubated at 37 degrees C for 2 hours, after which 23 nL of compounds or DMSO were delivered to each well using a pin tool. One uL of recombinant TGF-beta in DMEM (1% FBS) was then dispensed (500 pg/mL final concentration), and plates were incubated at 37 degrees C for 18 hours. The plates were measured on an Acumen eX3 Explorer plate reader for GFP fluorescence (ex488/em500-530). GFP values were calculated by determining the mean GFP fluorescence of individual cells, and compiling these values for each well to determine a total well GFP signal. The %Activity was determined from the corrected fluorescence values. A titration of the known TGF-B inhibitor SB431542 was included to monitor plate performance, while unstimulated HEPG2 (-TGF-B) control wells were used to normalize %Activity of identified inhibitors; unstimulated wells corresponded to 100%Activity (full inhibition), while stimulated cell controls (+DMSO) were used to normalize 0%Activity (no inhibition).
Concentration-response curves were fitted to the signals arising from the resulting fluorescence. The concentration-effect curves were then classified based on curve quality (r2), response magnitude and degree of measured activity, and compounds were subsequently categorized based on their curve class.
Potency means the concentration at half of the fitted maximal effect.

SMILES	activity, negative = inhibition [%]	Potency
CCOc1cc(C2c3c(-c4ccc(Br)cc4)n[nH]c3C(=O)N2c2ccc(Cl)cc2)ccc1O (stereo unspecified)	–	4.47 µM (active)
O=C(CCSCc1cccc(F)c1)NCc1ccccc1	-6.59	–
Cc1ccc(C(=O)Nc2ccc(C(=O)O)cc2)cc1S(=O)(=O)Nc1ccccc1	-13.1	–
COc1cccc2c1C(=O)c1c(O)c3c(c(O)c1C2=O)CC(O)(C(C)=NNC(=O)c1ccc(Cl)c(Cl)c1)CC3OC1CC(N)C(O)C(C)O1 (stereo unspecified)	–	1.12 µM (active)
CCN(CCCNC(=O)c1ccc(Sc2ccc(C)cc2)c(NC(C)=O)c1)c1cccc(C)c1	-2.89	–
CCOc1ccc(CCN2C(=S)N([C@@H](CC(C)C)CN3CCC[C@@H]3CN3C(=S)NC[C@@H]3Cc3ccc(O)cc3)C[C@@H]2CC(C)C)cc1	–	10 µM (active)
CC(C)(C)c1ccc(C(=O)C[N+]2(C)CCCc3ccccc32)cc1 (stereo unspecified)	-15.7	–
Nc1c(Cl)cc(-c2csc(N3CCCC3c3nc4cc(Cl)c(Cl)cc4n3CCOCCO)n2)cc1Cl (stereo unspecified)	3.19	–
COc1ccc(C(=O)COC(=O)CCCC(=O)Nc2cc(C(F)(F)F)ccc2Cl)cc1	0	–
CC1CC2=C(CC1/C=N/NC(N)=S)C(C)(C)CCC2 (stereo unspecified)	–	10 µM (active)
Cn1c(C(=O)Nc2cccc(C(F)(F)F)c2)cc2c(=O)n3ccccc3nc21	-8	–
O=C1CSC2(C(=O)N(Cc3ccccc3)c3ccccc32)N1c1cccc(F)c1 (stereo unspecified)	-24.9	–
COc1ccc(OC)c(CCNC(=O)CCCn2c(=O)c3cccn3c3cccnc32)c1	-4.81	–
COc1ccc(-n2c(SC)nc3sc4c(c3c2=O)CCN(C(C)=O)C4)cc1	-23.2	–
O=C(Cn1nc(Cc2cccnc2)c2ccccc2c1=O)NCC1COc2ccccc2O1 (stereo unspecified)	6.14	–
COc1ccc(CN2C(=O)C(CC(=O)NCc3cccc4ccccc34)CC(C(=O)N3CCOCC3)=C2C)cc1 (stereo unspecified)	20.9	–
CCOc1ccccc1NC(=O)Cn1c2ncccc2c(=O)n1-c1ccc(C)c(C)c1	-0.756	–
Fc1ccc(C(Nc2ccc(Cl)c(C(F)(F)F)c2)c2nnc(-c3ccccc3)o2)cc1 (stereo unspecified)	–	10 µM (active)
COc1ccc(/C=C/c2nnc(NC(=O)C(C)C)s2)cc1	3.59	–
Oc1c(Cl)cc(Cl)c(Cl)c1Cc1c(O)c(Cl)cc(Cl)c1Cl	–	5.62 µM (active)
O=C(Cc1ccccc1)NNC(=O)C1CCN(c2ncccn2)CC1	2.56	–
CCOc1ccc(NC(=O)c2c(NC(=O)Cc3ccccc3)sc3c2CCC(C)C3)cc1 (stereo unspecified)	-6.64	–
CCc1ccc(NC(=O)CCS(=O)(=O)c2cc3c(cc2Cl)NC(=O)CO3)cc1	5.48	–

SMILES	activity, negative = inhibition [%]	Potency
CCCn1c(C(C)Nc2nc(-c3ccc(C)cc3)cs2)nc2cc(Cl)c(N3CCCCC3)cc21 (stereo unspecified)	-1.73	–
Cc1onc(-c2c(F)cccc2Cl)c1C(=O)Nc1cccc(S(=O)(=O)N2CCCCC2)c1	5.34	–
Cc1ccc(-c2nc3ccc(Br)cn3c2Cc2ccccc2C(F)(F)F)cc1	–	14.1 µM (active)
CC(C)CCNC(=O)CSc1nc2ccccc2nc1Cc1ccc(Cl)cc1	28.6	–
CCOC(=O)Cn1c(=O)n(C2CCCCC2)c2nc(-c3cccc(OC)c3)nc(C(N)=O)c21	1.49	–
CC1(C)CC(=O)c2cc(C(=O)NCc3ccccc3)c(=O)[nH]c2C1	2.07	–
CC1=C(c2ccc(Cl)cc2)S(=O)(=O)N=C1N1CCN(c2cc(C)ccc2C)CC1	26.8	–
CCOC(=O)c1cc(-c2ccccc2)n(-c2cccc(C(=O)Nc3cc(OC)cc(OC)c3)c2)c1C	-22.2	–
COC(c1ccccc1)(c1ccccc1)C(Oc1nc(C)cc(C)n1)C(=O)O (stereo unspecified)	16.7	–
O=S(=O)(NCCS(=O)(=O)N1CCN(c2ccccc2)CC1)c1ccc(Cl)cc1	-2.71	–
Cc1cccc(OCCCC(=O)Nc2sc3c(c2C(N)=O)CCC(C)C3)c1 (stereo unspecified)	0.0551	–
Cc1onc(-c2ccc(F)cc2F)c1C(=O)Nc1cccc(C(F)(F)F)c1	–	12.6 µM (active)
Cc1nc(/N=C(\N)NC(=O)NC2CCCCC2)nc2ccccc12	–	12.6 µM (active)
CN(C)C(CNC(=O)c1ccc(OCc2cn3ccccc3n2)cc1)c1ccco1 (stereo unspecified)	9.62	–
COc1cccc(Nc2nc3ccccc3c3nncn23)c1	-9.39	–
COc1ccc(OC)c(-n2nnc3c(sc4nc(C)c(Br)c(C)c43)c2=O)c1	1.82	–
COC(=O)c1ccc(NC(=O)c2cccc3c2C(=O)N(C2CCCCC2)C3)cc1	6.39	–
Cc1cc([N+](=O)[O-])ccc1NCc1cccc([N+](=O)[O-])c1	–	10 µM (active)
Cc1ccc(Cl)cc1NC(=O)CSc1nccn1C	1.32	–
O=C(CCC(=O)N1CCN(S(=O)(=O)c2ccc(Cl)cc2)CC1)NCc1cccc(C(F)(F)F)c1	–	7.08 µM (active)
Cn1c(=O)n(C)c2cc(C(=O)Nc3ccc(Br)cc3)ccc21	-1.4	–
COc1ccc(NS(=O)(=O)c2cc(NC(=O)/C=C/c3cc(OC)c(OC)c(OC)c3)ccc2N2CCCCC2)cc1	0	–
Cc1ccc(OCCOc2cccc(/C=N/NC(N)=O)c2)cc1	0	–
